The record followed here is PubChem BioAssay (NCI).

This is part of a sample that, as a whole, favours compounds with a hit. Of some 79,000 tested, about 15% had one in any assay. A number with no mark means an inactive call. The source made the active and inactive calls. Rule as the data show it: active = growth inhibition above about 70%; inactive = the rest.

This experiment in a line: NCI Yeast Anticancer Drug Screen. Data for the mec2-1 strain (AID 157). Particulars: S. cerevisiae mec2-1 strain, at 5.0 µM (retest, dose inferred, filed as 0.5), active compounds read high. Summed up:
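Each compound was tested on mec2-1 yeast, a strain altered in DNA damage repair or cell cycle control. Growth inhibition is reported relative to vehicle.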
Take `COc1ccc(N=N/N=c2\sc3cc(Cl)ccc3n2C)cc1`: the growth inhibition is 18%.

Turning to `O=c1ccc2nc3ccccc3ccc-2c1`, the growth inhibition is -53%.

Take `CC(=O)Nc1ccc(O)c(=O)cc1`: the growth inhibition was 42%. As for `CC(=O)Oc1c([N+](=O)[O-])cc(-c2ccccc2)cc1[N+](=O)[O-]`, the growth inhibition is 20%.

For the compound `Cc1cc(O)c(C)c(C)c1N=Nc1ccccc1`, the growth inhibition was -52%. For `CCCCCCCC/C=C\CCCCCCCC(=O)O` (tested in a mixture with another compound), the growth inhibition is -1%. The result for `O=S(=O)(Nc1ccc(Cl)cc1)c1ccccc1` reads -14%; that for `COC(=O)[C@@]12OC[C@]34[C@H]([C@@H](O)[C@@H]1O)[C@@]1(C)CC(=O)C(O)=C(C)[C@@H]1C[C@H]3OC(=O)[C@H](OC(=O)C(Cc1ccccc1)NC(=O)OC(C)(C)C)[C@@H]24` (stereo not given in full), 26%. The result for `CSC(=S)n1nc(-c2cccs2)c(N=Nc2ccc(Cl)cc2)c1C(F)(F)F` reads 1%; that for `CCN1C2=NCCN2S(=O)(=O)c2ccccc21`, 9%; that for `CCCc1cc(-c2ccc(O)c(CCC)c2)ccc1O`, 98% (active). With `O=[N+]([O-])c1ccc(-c2cccc(Cl)c2)c([N+](=O)[O-])c1`, the growth inhibition was -3%. The result for `COC(=O)Oc1nn(C(=O)OC)c(=O)c2ccccc12` reads -3%; that for `Cc1n(CC(C)C)c2c([n+]1CC(=O)c1ccc([N+](=O)[O-])cc1)C(=O)c1ccccc1C2=O`, 25%. In the case of `O=C(c1ccccc1)C1C(c2ccccc2)OP(c2ccccc2)(c2ccccc2)(c2ccccc2)C1c1ccccc1` (stereo not given) it was 96% (active); in that of `Cc1nc2c(cnn2-c2ccccc2)c(=O)o1`, -52%; in that of `CCOC(=O)C(=O)Nc1nc2c(s1)C(=O)c1ccccc1C2=O`, 18%.

For the compound `O=C(CCl)OCC(=O)c1ccc(-c2ccccc2)cc1`, the growth inhibition was 5%. Consider `ICCCCCCCCCC[n+]1ccc2ccccc2c1`, for which the growth inhibition was 89% (active). The result for `CCC(C)OC(=O)Nc1cccc(Cl)c1` (stereo not given) reads -7%; that for `COc1ccccc1CN1CCCN(Cc2ccccc2OC)C1c1ccccc1F`, -9%.

For `ON=C(CC(O)(C(F)(F)Cl)C(F)(F)Cl)CC(O)(C(F)(F)Cl)C(F)(F)Cl`, the growth inhibition is 69%. On to `COC(=O)Cn1/c(=N\N=C(/C)c2ccc(C)cc2)sc2ccccc21`, for which the growth inhibition was -2%. As for `CCN(CC)CCOc1ccc(NC(=S)Nc2ccc(OCC(C)C)cc2)cc1`, the growth inhibition is 29%. As to `CCCCCCCCCCNC(=O)CBr`, the growth inhibition was -2%.

Regarding `CN(C)c1ccc(N=Nc2ccc(/C=C3\CCOC3=O)cc2)cc1`, the growth inhibition was -5%. In the case of `CCc1cccc(CC)c1NC(=O)C1=C(C)NC(C)=C(C(=O)Nc2c(CC)cccc2CC)C1c1ccc2c(c1)OCO2` it was 45%; in that of `Nc1cc2[nH]c(=O)c3cc(Cl)ccc3c2cc1Cl`, 7%; in that of `COc1ccc(OC(C)=O)c2c1CCC=CC2=O`, 24%. As for `COc1ccc(-c2n[nH]c(C(F)(F)F)c2N=NN(C)C)cc1OC`, the growth inhibition is 99% (active).

On to `CCC(=NCCCCCCN=C(CC)c1cc(C)cc([N+](=O)[O-])c1O)c1cc(C)cc([N+](=O)[O-])c1O.[Fe]`, for which the growth inhibition was -10%. In the case of `COc1ccc(CN2CCCN(Cc3ccc(OC)cc3)C2Cc2cc(Cl)ccc2OC)cc1`, the growth inhibition is -3%.

For `Cc1cc(Cc2ccc(Cl)cc2)ccc1O`, the growth inhibition is -8%. Regarding `CNCCN[C@@H]1c2cc3c(cc2[C@@H](c2cc(OC)c(O)c(OC)c2)[C@H]2C(=O)OC[C@@H]21)OCO3`, the growth inhibition was 43%.

`Cc1cc(NC(=S)SC(C)C)ccc1Br`: the growth inhibition was 0%.

As for `CC1CC2(C)ON=C(c3ccccc3)N2c2ccccc2S1` (stereo not given), the growth inhibition is -4%. In the case of `O=C(Cc1ccccc1)OC(C(=O)c1ccccc1)c1ccccc1` (stereo not given) it was 7%. In the case of `Nc1ccc2ccccc2c1N=Nc1ccccc1` it was 0%; in that of `Clc1ccc(C(c2ccc(Cl)cc2)c2cncnc2)cc1`, 6%; in that of `OC(C(=Nc1ccccc1)c1ccccc1)c1ccccc1` (stereo not given), 11%.
